Among the data in PubChem BioAssay AID528 (NMMLSC, 2006) are activation values, retold here.

The campaign covered roughly 24,000 compounds. Fewer than 10 were called active. Not shown: some 9% with an inconclusive outcome. A selection follows. Unmarked numbers belong to inactive results.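 Rule for the calls: active = fluorescent ligand binding to cells raised by more than 40% of the manganese-induced maximum; inconclusive = compound's own fluorescence above 85% of the ligand control signal; inactive = the rest.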

Chain of Integrin alpha-4 (Homo sapiens) (P13612 whole entry, looked up): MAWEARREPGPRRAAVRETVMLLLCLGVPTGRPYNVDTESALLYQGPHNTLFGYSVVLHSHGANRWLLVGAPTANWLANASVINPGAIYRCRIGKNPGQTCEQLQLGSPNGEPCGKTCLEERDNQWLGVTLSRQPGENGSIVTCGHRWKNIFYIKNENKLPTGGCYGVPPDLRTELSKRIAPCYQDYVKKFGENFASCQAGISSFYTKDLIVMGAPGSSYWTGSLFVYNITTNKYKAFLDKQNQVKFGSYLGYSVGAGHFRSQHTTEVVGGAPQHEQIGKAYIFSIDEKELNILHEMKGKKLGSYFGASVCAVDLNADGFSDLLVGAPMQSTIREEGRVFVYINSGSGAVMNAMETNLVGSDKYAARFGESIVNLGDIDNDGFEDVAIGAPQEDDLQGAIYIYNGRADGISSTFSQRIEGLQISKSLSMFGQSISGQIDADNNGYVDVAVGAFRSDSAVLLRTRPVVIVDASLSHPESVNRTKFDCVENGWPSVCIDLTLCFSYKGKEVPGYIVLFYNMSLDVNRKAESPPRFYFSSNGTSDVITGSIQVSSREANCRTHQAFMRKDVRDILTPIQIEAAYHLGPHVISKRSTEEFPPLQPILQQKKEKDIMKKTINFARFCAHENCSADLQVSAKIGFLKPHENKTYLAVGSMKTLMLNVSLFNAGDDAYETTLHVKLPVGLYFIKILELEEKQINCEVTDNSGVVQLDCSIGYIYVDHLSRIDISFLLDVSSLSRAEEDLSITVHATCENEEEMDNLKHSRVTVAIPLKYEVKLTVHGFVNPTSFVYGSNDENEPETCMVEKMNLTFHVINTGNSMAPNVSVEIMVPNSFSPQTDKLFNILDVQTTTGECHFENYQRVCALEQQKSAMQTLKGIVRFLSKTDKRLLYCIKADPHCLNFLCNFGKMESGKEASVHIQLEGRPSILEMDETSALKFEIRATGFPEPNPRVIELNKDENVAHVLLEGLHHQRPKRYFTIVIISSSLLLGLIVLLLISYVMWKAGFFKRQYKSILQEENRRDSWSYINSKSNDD

This assay concerns the target Integrin alpha-4 (Homo sapiens) (UniProt P13612). Kind of assay: increased LDV-FITC ligand binding on VLA-4 – Jurkat cells, flow cytometry, primary screen (AID 528).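 Note: 0% = ligand binding without compound and 100% = manganese-stimulated maximal binding.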 Particulars: active compounds read high, screened at 10 µM (by protocol).
Take `COC(=O)c1ccc(CN(c2ccccc2OC)S(=O)(=O)c2cccs2)o1`: the activation was -2%.

`O=C(CCS(=O)(=O)Cc1ccccc1F)NCCCN1CCCCC1`: the activation was -2%.

Turning to `COc1ccc(CN2C(=O)CN=C2Nc2ccc(C)cc2C)cc1`, the activation was 6%.

In the case of `COc1cccc(N2C(=O)CC(N3CCN(S(=O)(=O)c4ccccc4)CC3)C2=O)c1` (stereo not given), the activation is -2%.

As to `CN(CCCNC(=O)CN1C(=O)CC(C)(C)S(=O)(=O)c2ccccc21)C1CCCCC1`, the activation is 6%.

In the case of `Cc1ccc(NC(=O)CCNS(=O)(=O)c2ccc3c(c2)oc(=O)n3C)cc1C`, the activation was 9%.

For `O=C(COC(=O)c1ccccc1C(=O)c1ccccc1)c1ccco1`, the activation is 2.5%.

In the case of `CNC(=O)Nc1cc(C(C)(C)C)no1`, the activation is -2%.

As to `Cc1cc(=O)n2nc(N3CCCC(C(=O)NCCC4=CCCCC4)C3)sc2n1` (stereo not given), the activation is -3%.

For the compound `CC(c1cccnc1)N(CCN(C)C)C(=O)Nc1ccc(Cl)c(Cl)c1` (stereo not given), the activation is -2%.

As to `CSc1sc(C)cc1C1C(C#N)=C(N)N(c2cccnc2)C2=C1C(=O)CCC2` (stereo not given), the activation is 0%.

Turning to `COc1ccc(C2C3=C(OC(C)=O)c4ccccc4C3=Nc3c2c(=O)n(C)c(=O)n3C)cc1` (stereo not given), the activation is -0.5%.

As to `COCCNC(=O)CN1C(=O)CSc2ncccc21`, the activation is 2.7%.

`CC(=O)Nc1ccc(S(=O)(=O)N2CCC(N(C)CCC(C)C)CC2)cc1`: the activation is 4%.

For the compound `CCOC(=O)N1CCC(NC(=O)COc2cc(=O)n(C)c3ccccc23)CC1`, the activation was -3%.

`O=C(O)CCN1C(=O)CC2(CCCCC2)C1=O`: the activation was -1%.

Regarding `c1cc(-c2nn[nH]n2)ccc1CN1CCCCC1`, the activation is 1%.

As for `O=C(O)CSCNC(=O)CC12CC3CC(CC(C3)C1)C2`, the activation was 13%.

Regarding `CCC(C)NC(=O)C1CCC(=O)N1Cc1ccc(C)cc1` (stereo not given), the activation was 4%.

As to `O=c1c(-c2ccccc2)coc2c(CN3CCOCC3)c(O)ccc12`, the activation is 9.5%.

Regarding `Cc1noc(C)c1S(=O)(=O)N(CC(=O)NCc1ccc(Cl)cc1)c1ccc2c(c1)OCO2`, the activation was 3%.

On to `CC(C)C(=O)Nc1c(C(=O)c2ccc(F)cc2)oc2ccccc12`, for which the activation is -2%.

Regarding `O=C(CCCCn1c(=O)[nH]c2ccccc2c1=O)NCc1ccc2c(c1)OCO2`, the activation was 10%.

With `CCCC(=O)NC(C)C(c1cccs1)N1CCN(c2ccccc2)CC1` (stereo not given), the activation is -2%.

For the compound `Cn1cccc1C1(C(F)(F)F)NCCNC1=O` (stereo not given), the activation is 1%.

Regarding `Cc1ccccc1CSc1nnc(Cn2c(=O)sc3ccccc32)n1C`, the activation is 4%.

Take `Nc1nonc1C(=O)NCCc1ccccc1`: the activation was 6%.

As to `CCOc1ccc(-c2nnc3ccc(SC)nn23)cc1`, the activation was 4%.

Regarding `CCOc1ccc(-n2c(SC(C)C(=O)OC)nc3c(c2=O)SCC3)cc1` (stereo not given), the activation is 0%.

`O=C(NCc1ccco1)C1CCCN(S(=O)(=O)c2cnc[nH]2)C1` (stereo not given): the activation is -5%.

Regarding `O=C(Nc1nsc(-c2ccccc2)n1)c1ccncc1`, the activation was 4%.

Take `COc1nc(Oc2ccc(=O)n(C)n2)nc(N(C)C)n1`: the activation was 4%.

`C=CCOc1ccc(C2/C(=C(\O)c3c(C)[nH]c(C(=O)OC)c3C)C(=O)C(=O)N2CCN(C)C)cc1` (stereo not given): the activation was -6%.

Turning to `CCOC(=O)C1CCN(C(=O)c2oc3ccc(S(=O)(=O)N4CCCCCC4)cc3c2C)CC1`, the activation was -3%.

Take `O=C(O)c1ccc(NC(=O)c2cccs2)cc1`: the activation is -2.5%.

Consider `CCC1Oc2ccc(Cl)cc2N(CC(=O)O)C1=O` (stereo not given), for which the activation was 2%.

Take `CCOC(=O)CSc1nnc(NC(=O)c2cccc(S(=O)(=O)N3CCCCC3)c2)s1`: the activation was 0.5%.

`CCC(=O)c1ccc(OCC(O)CN2C(=O)NC(C)(C)C2=O)cc1` (stereo not given): the activation was -4%.

Consider `Cc1ccc(-c2cc(C(F)(F)F)n3nc(C(=O)N4CCCC4)cc3n2)cc1`, for which the activation is -1%.

As for `Cc1ccc(CNC(=O)CN2CCN(Cc3ccc(Cl)cc3)C2=O)cc1`, the activation is -2%.

With `CCn1c(SCC(=O)Nc2ccc3c(c2)OCCO3)nc2c(c1=O)SC(C)C2` (stereo not given), the activation was -4%.

As for `CS(=O)(=O)NCc1ccc(C(=O)NCc2ccccc2)cc1`, the activation was 1%.

In the case of `CCCC(=O)Nc1nnc(CC(=O)OCC)s1`, the activation was -0.5%.

Regarding `O=C(CC1Oc2ccccc2NC1=O)NCCCN1CCN(Cc2ccccc2)CC1` (stereo not given), the activation is -1%.

Take `CCC1CCCCN1CCNS(=O)(=O)c1ccc2c(c1)CCN2C(C)=O` (stereo not given): the activation was -4%.

For `Cc1oc(-c2cccc(Cl)c2)[n+]([O-])c1C`, the activation was 8%.

Take `CCOC(=O)CN1C(=O)C(O)(CC(=O)c2ccccn2)c2ccccc21` (stereo not given): the activation is 4%.

Take `CCOc1ccc(S(=O)(=O)n2ccnc2)c2ccccc12`: the activation was 1%.

As for `Cn1c(=O)c2c(nc(N3CCCCCC3)n2CC(=O)c2ccc(Br)cc2)n(C)c1=O`, the activation was -1%.

With `CCOc1ccc(OCC)c(NC(=O)C(NS(=O)(=O)c2ccc3c(c2)oc(=O)n3C)C(C)C)c1` (stereo not given), the activation is -2%.

In the case of `Cn1cccc1Cc1nnc(SCC(=O)NCc2ccc3c(c2)OCO3)n1CCc1ccccc1`, the activation is -4%.

Regarding `Cn1c(=O)[nH]c(=O)c2c1nc(CN(Cc1ccccc1)Cc1ccccc1)n2CCN1CCOCC1`, the activation was -6%.

With `C=CCn1c(=N)n(CC(O)COc2ccc(OC)cc2)c2ccccc21` (stereo not given), the activation is 0%.

Consider `CCOc1cc(C(=O)Nc2ncccn2)cc(OCC)c1OCC`, for which the activation is 11.5%.

For the compound `Cc1nnc(C)n1/N=C/c1ccc(C(C)C)cc1`, the activation was -4%.

Turning to `N#CCCN1CCN(S(=O)(=O)c2ccc(S(=O)(=O)NC3CC3)cc2)CC1`, the activation is 1%.

As to `Cc1nnc(NC(=O)CCC(=O)N2CCC(C)CC2)s1`, the activation was -0.5%.

Consider `O=C(CCn1c(=S)[nH]c2ccccc2c1=O)NCCCN1CCCC1=O`, for which the activation is 5%.

Take `CC(=O)c1c(N)n(C)c(=O)n(C)c1=O`: the activation is 9%.

Take `CCCn1nnc2sc3c(c2c1=O)CCC(C)C3` (stereo not given): the activation was 4%.

Turning to `CC1CCCN(C(=O)c2ccc3c(c2)C(=O)N(CCC2=CCCCC2)C3=O)C1` (stereo not given), the activation is 0%.

`CCCCC(=O)N(c1ccc(OC)cc1)C1C=CS(=O)(=O)C1` (stereo not given): the activation was -1%.

As for `CCCCn1c(=S)[nH]c2ncccc2c1=O`, the activation was 1%.

Turning to `O=S1(=O)CC(NCc2ccccc2)C(Nc2ccc(Cl)cc2)C1` (stereo not given), the activation was -8%.

On to `CCCCCCn1c(CN2CCCCC2)nc2c1c(=O)n(C)c(=O)n2C`, for which the activation was -6%.

Turning to `COc1ccccc1C(=O)N1CCN=C1SCc1cccnc1`, the activation was 2%.

`Cc1ccc(S(=O)(=O)N2C3C=CC(C3)C2C(=O)O)cc1` (stereo not given): the activation is 5%.

As for `COc1cccc(N(C(=O)c2ccn[nH]2)C2(C(=O)Nc3c(C)cccc3C)CCCCC2)c1`, the activation is 3%.

As to `CCOC(=O)C1CCN(C(=O)C2CCN(S(=O)(=O)N3CCCC3)CC2)CC1`, the activation was 6%.

Consider `COc1ccc(-c2nc(CS(=O)CC(=O)NCc3cccnc3)c(C)o2)cc1OC` (stereo not given), for which the activation is 3%.

Turning to `Cc1noc(C)c1S(=O)(=O)N1CCCC(C(=O)Nc2nccs2)C1` (stereo not given), the activation is 0%.

In the case of `CCN(CC)S(=O)(=O)N1CCC(C(=O)NC(C)CCc2ccccc2)CC1` (stereo not given), the activation was 3%.

As for `COc1cccc(-n2c(Cc3cc(=O)[nH]c(=O)[nH]3)nnc2SCC(=O)Nc2ccccc2)c1`, the activation is 5%.

With `Cc1cccc(N2C(=O)SC(N(CC(=O)O)c3cccc(C)c3)C2=O)c1` (stereo not given), the activation is 7%.

`CCN(Cc1ccccc1)C(=O)CSc1nc(C)cc2c1C(=O)OC2`: the activation is -9%.

For `CCOc1ccc(CNC(=O)C2CCC(=O)N2C2CCCC2)cc1OC` (stereo not given), the activation is -7%.

Take `O=C(CN1CCN(S(=O)(=O)c2ccc(F)cc2)CC1)Nc1ccccc1F`: the activation is -1%.

In the case of `COc1ccc(OC)c(N=Cc2c(O)[nH]c3ccccc23)c1`, the activation was 8%.

As for `O=C1c2cccnc2C(=O)N1Cc1cccs1`, the activation was 0%.

For `COc1ccccc1CNC(=O)CCn1c(=O)sc2ccccc21`, the activation is 5%.

For the compound `CSCCC(NC(=O)C1CCC(C)CC1)C(=O)NCc1ccco1` (stereo not given), the activation was 3%.

As to `CC(=O)c1c(C)c[nH]c1C`, the activation was 3%.

In the case of `CCOC(=O)c1cnc(-n2nc(C)cc2C)nc1Nc1cccc(C(C)=O)c1`, the activation was 0%.

Consider `CCOc1cc(/C=N/n2cnnc2)c(Br)cc1O`, for which the activation is 9%.

Consider `CC1CN(C(=O)c2ccc3c(c2)OCO3)OC(c2ccccc2)O1` (stereo not given), for which the activation is 4%.

Take `CCOC(=O)N1CCN(C(=O)c2n[nH]c(=O)c3ccccc23)CC1`: the activation was -9%.

For the compound `CCOC(=O)N1CCN(S(=O)(=O)c2cc3c(cc2C)NC(=O)CO3)CC1`, the activation was -8%.

Take `Cc1oc(-c2ccccc2F)nc1CS(=O)(=O)CC(=O)NCCCN(C)C1CCCCC1`: the activation is -7%.

Regarding `O=C(NCc1cccnc1)c1ccc(CS(=O)(=O)c2ccc(Br)cc2)o1`, the activation is 3%.

Take `CCOC(=O)c1ccc(-n2c(C)nc3c(cnn3-c3ccccc3C)c2=O)cc1`: the activation is -2.3%.

Consider `CCOc1cc2[nH]c(=O)n(CCC(=O)NCc3ccc(OC)cc3)c(=O)c2cc1OCC`, for which the activation is 1%.

With `COc1ccccc1NC(=O)CN1CCN(S(=O)(=O)c2ccc(Br)cc2)CC1`, the activation was 1%.

On to `O=C(O)CCC(=O)Nc1ccc(N2CCOCC2)cc1`, for which the activation is 2%.

In the case of `S=C1SCN(CCN2CCOCC2)CN1Cc1ccccc1`, the activation is -3%.

For `Cc1ccc(S(=O)(=O)NCCN2CCOCC2)cc1C`, the activation was -2%.

For `CN1CCCc2cc(C#N)c(=O)[nH]c21`, the activation is -3%.

As for `CCN1CCN(c2ncnc3c2oc2nc(C)c4c(c23)CC(C)(C)OC4)CC1`, the activation is 9%.

`CCOc1ccc(NC(=O)CC2NCCNC2=O)cc1` (stereo not given): the activation is 0.7%.

As to `O=C(CN1CCOCC1)N1CCCc2c1c(=O)oc1ccc(OCc3ccccc3)cc21`, the activation is -5%.

Consider `Cc1ccc2nc3n(c(=O)c2c1)CCC3`, for which the activation was 5%.
